# PubChem BioAssay (NCI)
# About 83,000 compounds went through this panel and 20% of them were active in at least one assay; those are over-represented in the sample as a whole.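 Cell lines were cultured in 96-well plates, exposed to a single compound concentration, and assessed for percent growth 48 hours later.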 Calls of active or inactive are those of the source. Rule for the calls: active = growth percent below 10; inactive = the rest.
# System: UACC-257 melanoma
# Assay: NCI-60 one-dose screen, 48 h (100 = growth as untreated, 0 = no growth, -100 = all killed)
# Conditions: 10 µM unless noted
row,Structure (SMILES),growth
1,CCC1S/C(=N\N=C(/C)c2ccco2)N(c2ccccc2)C1=O (centres undefined),109% (inactive)
2,C#C[C@H](O)/C=C/CCCCCCC#C[C@H](O)CC[C@@H](O)C#CCCCCCC/C=C/[C@@H](O)C#C,101% (inactive)
3,O=[N+]([O-])c1cccc2cc(S(=O)(=O)O)ccc12,91.9% (inactive)
4,Nc1ccc(S(=O)(=O)Nc2cc(I)cc(I)c2)cc1,99.7% (inactive)
5,O=C(Nc1ccc(-n2cc(-c3ccncc3)c(-c3ccc(O)c(Cl)c3)n2)cc1)Nc1cc(C(F)(F)F)cc(C(F)(F)F)c1,90.3% (inactive)
6,O[C@@H]1CCO[C@H](c2ccc3ccccc3c2)C1,98.5% (inactive)
7,COc1cc(Cn2cc3c(c2)-c2onc(CO)c2CC3)cc(OC)c1OC,93.2% (inactive)
8,CN(C)CCS(=O)(=O)Nc1cc(-c2ccc3ncnc(Nc4ccc(F)c(Cl)c4)c3c2)cnc1Cl,-0.224% (active)
9,CCN(CC)c1ccc(C2CC(c3cc(OC)c(OC)c(OC)c3)=NN2)cc1 (centres undefined),30.8% (inactive)
10,CCn1cc(C(=O)O)c(=O)c2cc(F)c(N3CCN(CC(=O)Nc4ccc(C(C)=O)cc4)CC3)cc21,93.1% (inactive)
11,CCOc1ccc(-n2c(-c3cc(OC)c(OC)c(OC)c3)nnc2-c2ccc(OC)cc2N)cc1,57.2% (inactive)
12,COc1ccc(/C(=C/c2cc(OC)c(OC)c(OC)c2)[N+](=O)[O-])cc1,31.8% (inactive)
13,O=C(Nc1cccc([N+](=O)[O-])c1)Nc1cccc([N+](=O)[O-])c1,68.1% (inactive)
14,COc1ccc(-c2nn(-c3ccc(NC(=O)Nc4cc(C(F)(F)F)cc(C(F)(F)F)c4)cc3)cc2-c2ccncc2)cc1Cl,13.6% (inactive)
